esBAF inh: blocks esBAF chromatin remodeling in mouse ES cells; Bmi1-luciferase knock-in reporter, 24 h; 100% = twice the neutral-well signal; reporter increase, % at 12.5 µM; 2% of 350,000 active; AID 602393; in the data active means activation above about 40%; inconclusive means no clear call, values can overlap the other calls;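 further: 0% = median of the plate's neutral control wells and 100% = double that signal; a rise in the Bmi1 reporter signal indicates esBAF inhibition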
Wnt act: activates Wnt/beta-catenin signaling in a reporter cell assay; AID 743398; 1.2% of 300,000 active; activation, % at 9.35 µM; activator, plate reader; in the data active means activation above about 30%, passing the limit was not always enough; inconclusive means no clear call, values can overlap the other calls;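 further: 0% = neutral control wells and 100% = positive control wells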
GAA850 FXN act: activators of GAA850 frataxin (FXN) promoter; HEK293 lucGAA850 FXN promoter luciferase reporter, 24 h; percent of 10 µM SAHA response; activation, % at 6 µM; 0.56% of 360,000 active;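 active means activation above the average of all compounds screened plus 3 SD, cutoff fixed separately per campaign, cut at about 7.5% in these data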;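 further: 0% = DMSO wells and 100% = 10 µM SAHA wells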
AHR act: activators of human aryl hydrocarbon receptor | activation, % at 5 µM | 2.5% of 320,000 active | AHR-responsive luciferase reporter cells, luminescence; in the data active means activation above about 47%;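 further: 0% = vehicle wells and 100% = reference agonist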
Target sequence (P35869 whole entry, looked up): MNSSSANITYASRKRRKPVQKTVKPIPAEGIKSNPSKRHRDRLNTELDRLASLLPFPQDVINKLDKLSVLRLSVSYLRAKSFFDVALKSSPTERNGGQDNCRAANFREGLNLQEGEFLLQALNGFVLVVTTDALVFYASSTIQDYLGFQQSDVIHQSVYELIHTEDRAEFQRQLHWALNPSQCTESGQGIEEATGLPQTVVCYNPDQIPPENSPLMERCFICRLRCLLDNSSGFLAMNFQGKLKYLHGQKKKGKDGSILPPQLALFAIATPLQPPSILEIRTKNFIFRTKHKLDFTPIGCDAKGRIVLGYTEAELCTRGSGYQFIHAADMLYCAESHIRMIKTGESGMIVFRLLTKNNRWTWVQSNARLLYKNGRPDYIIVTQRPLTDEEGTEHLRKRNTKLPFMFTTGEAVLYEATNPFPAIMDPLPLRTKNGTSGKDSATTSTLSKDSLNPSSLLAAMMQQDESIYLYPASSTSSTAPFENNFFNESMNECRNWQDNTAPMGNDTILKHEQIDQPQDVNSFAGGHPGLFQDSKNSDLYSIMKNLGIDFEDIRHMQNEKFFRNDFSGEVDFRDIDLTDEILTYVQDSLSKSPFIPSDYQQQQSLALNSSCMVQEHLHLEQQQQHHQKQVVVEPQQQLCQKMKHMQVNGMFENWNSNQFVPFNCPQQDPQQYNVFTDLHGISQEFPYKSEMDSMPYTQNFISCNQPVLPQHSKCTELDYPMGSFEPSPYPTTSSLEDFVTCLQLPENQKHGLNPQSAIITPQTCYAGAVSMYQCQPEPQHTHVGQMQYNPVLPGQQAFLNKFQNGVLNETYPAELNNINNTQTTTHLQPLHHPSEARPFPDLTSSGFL
MITF act: MITF TRPM1 promoter activation in melanoma cells | SK-MEL-5 TRPM1-promoter luciferase, 24 h; % of positive control, neutral wells = 0 | activation, % at 12.5 µM | 0.75% of 300,000 active;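 active means mean activation of at least 80% with every replicate also reaching 80%; inconclusive means mean reaches 80% but some replicate falls short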;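 further: 0% = neutral control wells and 100% = parthenolide positive control wells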
An asterisk follows results filed as active; ? = inconclusive; . = no result given. Sampled rows, rich in hits. Any-hit rate of the full collection: about 4.2%.

SMILES	esBAF inh	Wnt act	GAA850 FXN act	AHR act	MITF act
Cc1c(C(=O)NCCc2ccccc2)oc2ccccc12	11.1	-0.3	4.0	-2.8	54.8
CC(C)CC#Cc1ccc2c(c1)O[C@H](CN(C)Cc1ccncc1)[C@@H](C)CN([C@@H](C)CO)S2(=O)=O	-8.2	.	.	.	.
COc1ccc(CN(C)C(C)C(=O)Nc2ccc(S(=O)(=O)N3CCCCC3)cc2)cc1F (stereo not given)	23.7	34.4*	3.5	1.2	-2.7
Cc1cccc(NC(=S)NNC(=O)c2cccc([N+](=O)[O-])c2)c1	.	17.6	1.3	-0.5	.
C/C(=N\NC(=O)c1cccs1)c1c(O)cc(C)oc1=O	62.7*	4.1	2.6	16.1	-1.6
CN1CCN(C(=O)C[C@@H]2CC[C@H]3[C@@H](COC[C@@H](O)CN3C(=O)Cc3ccccc3)O2)CC1	-6.6	.	.	.	.
O=C(Nc1ccc2c(c1)CCC2)c1ccc(F)c(S(=O)(=O)N2CCOCC2)c1	.	83.0*	2.6	15.8	13.7
C=CCSc1nc2c(cnn2-c2ccccc2)c(=O)n1N	.	56.1*	0.5	-5.3	.
CC(=O)N1N=C(c2ccc(Cl)cc2)CC1c1ccc([N+](=O)[O-])cc1 (stereo not given)	1.4	0.5	1.9	5.3	.
COCCC1CCCCN1C(=O)c1cc(COc2cccc(C(C)=O)c2)on1 (stereo not given)	64.7*	14.3	2.2	3.3	27.1
O=C(Cn1nc(-c2ccccc2)c2ccccc2c1=O)Nc1ccccn1	47.8*	.	1.5	6.6	37.0
O=C(C[C@@H]1CC[C@H]2[C@@H](COC[C@H](O)CN2C(=O)Nc2cccc(F)c2)O1)NCc1ccccc1Cl	7.4	.	.	.	.
O=C(Nc1ccc(F)c(F)c1)c1cccnc1	4.0	.	1.0	-1.2	22.5
CC(=O)c1sc(N/N=C\c2ccc(Br)cc2)nc1C	.	13.8	4.8	19.5	118.6*
N/C(=N\OC(=O)c1ccc(Br)cc1)c1cccc([N+](=O)[O-])c1	72.4*	4.3	1.8	10.9	47.6
C[C@@H]1CN([C@@H](C)CO)C(=O)c2cc(NC(=O)Cc3ccccc3)ccc2O[C@@H](C)CCCCO[C@H]1CN(C)Cc1ccncc1	-2.7	.	.	.	.
Cc1ccc(C(=O)O/N=C(\N)c2cccc([N+](=O)[O-])c2)cc1	39.9	-1.6	4.4	-6.6	94.1*
Cc1nn(-c2ccccc2)c2c1C(c1cccs1)C(C#N)=C(N)O2 (stereo not given)	-10.0	.	3.1	55.5*	-23.9
O=C(C[C@@H]1C[C@@H]2c3cc(NC(=O)CC4CC4)ccc3O[C@@H]2[C@H](CO)O1)NCc1cc(F)ccc1F	3.4	.	.	.	.
O=C(N/N=C/c1c(F)cccc1Cl)c1ccc(Cn2cc(Br)cn2)o1	22.4	2.6	0.6	48.6*	5.4
CC1CCN(C(=O)COC(=O)c2ccc3c(c2)OCO3)CC1	47.6*	20.0	4.2	3.1	66.8
COc1cccc(NC(=O)N(C)C[C@@H]2OCc3ccccc3-c3ccccc3C(=O)N([C@@H](C)CO)C[C@@H]2C)c1	5.1	.	.	.	.
COc1cc(/C=C(/C#N)c2nc3ccccc3[nH]2)ccc1OC(=O)c1ccco1	36.1	.	4.0	60.1*	39.4
CCc1nc(SCc2cccnc2)c2c(=O)n(C)c(=O)n(C)c2n1	-1.7	-1.5	2.8	47.7*	-6.9
CC(C)(C)C(=O)NC(=S)Nc1ccc(C(F)(F)F)cc1	39.7	43.1*	-0.1	1.4	18.1
SMILES	esBAF inh	Wnt act	GAA850 FXN act	AHR act	MITF act
N#Cc1c(NC(=S)NC(=O)c2ccccc2)sc2c1CCC2	48.7*	10.3	1.9	25.6	41.1
Cc1ccc(C(=O)N(CC(C)C)c2nc3ccccc3s2)o1	6.2	5.4	0.7	72.4*	.
Nc1c(C(=O)c2ccc(Br)s2)oc2ccccc12	74.1*	35.3*	3.0	67.8*	29.7
Cc1cccc(Cl)c1OCCCn1ccnc1	-6.3	-0.2	1.3	58.0*	.
O=C(Nc1ccc(Cl)cc1Cl)c1ccc2c(c1)OCCO2	-5.2	51.8*	0.1	0.7	50.0
CC(C)OC(=O)CSc1nnc(C2CCCCC2)n1N	.	41.5*	2.2	-1.9	.
COc1ccccc1C(=O)N1C[C@@H]2[C@H](c3ccccc31)[C@H](CO)N2C(=O)C1CCCC1	-2.2	.	.	.	.
CCNC(=S)Nc1cccc([N+](=O)[O-])c1	.	.	.	2.9	.
COc1cccc(NC(=O)Nc2ccc(Cc3ccncc3)cc2)c1	.	0.4	1.6	5.5	17.6
CCCCOc1ccc(C(=O)Nc2cccc(C)n2)cc1	20.7	.	2.9	5.5	102.5*
N/C(=N\OC(=O)c1ccco1)c1cccc([N+](=O)[O-])c1	.	9.9	4.8	0.9	52.8
C[C@@H]1CN([C@H](C)CO)C(=O)Cc2cc(NC(=O)CCC(F)(F)F)ccc2O[C@H]1CN(C)C(=O)Nc1ccc2c(c1)OCO2	0.9	.	.	.	.
COc1cccc(/C=N/Nc2c(Cl)cncc2Cl)c1O	?	11.6	6.0	22.6	112.6*
Cc1cc(OCc2cc(C(=O)N(C)C(C)c3ccccn3)no2)cc(C)c1Cl (stereo not given)	57.2*	19.9	3.1	4.9	29.7
COC(=O)Cc1ccc(NC(=O)c2cccs2)cc1	48.8*	17.7	1.3	-4.8	67.5
CCc1ccc(-c2cc(N)n(-c3ccccc3)n2)cc1	68.1*	9.3	5.5	.	54.7
CC(=O)c1cccc(OCc2cc(C(=O)N3C[C@H]4CC[C@H]3C4)no2)c1	?	1.0	5.8	7.6	47.2
COCCn1c(SCc2ccc(Cl)cc2)nc2c1c(=O)[nH]c(=O)n2C	.	2.5	5.0	-1.8	.
CCn1nc(C)c(CNC(=O)Nc2ccc3c(c2)OCO3)c1C	36.7	17.2	2.0	68.0*	47.3
O=C(Nc1ccccc1F)N[C@H]1C=C[C@@H](CC(=O)N2CCCCC2)O[C@H]1CO	1.7	.	.	.	.
CO[C@H]1CN(C)C(=O)c2cc(NC(=O)Nc3ccc(Cl)cc3)ccc2OC[C@@H](C)N(C(=O)Nc2c(C)noc2C)C[C@H]1C	1.0	.	.	.	.
Cc1cccc2c1[nH]c1nc(N/N=C\c3ccco3)nnc12	.	.	.	79.2*	.
COc1ccc(Cl)cc1N/C(N)=N/c1nc(C)cc(C)n1	-2.4	-6.9	-1.3	41.3	-7.5
Cc1cc(C)c2cc3c(N)c(C(=O)N4CCc5ccccc5C4)sc3nc2c1	-7.1	-0.8	3.3	9.6	-7.2
COCC#Cc1cnc2c(c1)C(=O)N([C@H](C)CO)C[C@@H](C)[C@@H](CN(C)C(=O)c1ccc3c(c1)OCO3)O2	-3.7	.	.	.	.
SMILES	esBAF inh	Wnt act	GAA850 FXN act	AHR act	MITF act
Fc1ccccc1-c1nc(-c2ccc(-c3nn[nH]n3)cc2)no1	34.0	39.1*	2.4	12.0	46.8
COc1ccc(-c2c(-c3cc(OC)cc(OC)c3)n(C)c3ccc(Br)cc23)cc1	3.8	0.6	0.1	6.6	-1.8
O=C(Nc1ccc(Cl)c(Cl)c1)c1ccc(Cn2cc(Cl)cn2)cc1	68.6*	-23.9	6.1	.	75.3
COc1ccccc1C(=O)NC(=S)Nc1ccc(Cc2ccncc2)cc1	-2.6	-1.2	0.0	-2.6	16.0
COC(=O)N/N=C/c1c[nH]c2ccccc12	.	-1.4	3.1	7.0	-13.6
CC(=O)c1c(C)[nH]c(C(=O)Nc2cc(S(=O)(=O)N3CCCCC3)ccc2C)c1C	9.6	6.2	0.0	3.6	5.5
O=C(Nc1ccc2ccccc2c1)c1ccccc1O	.	7.6	-1.0	47.8*	4.9
